# Hit rate of the full screen: of about 39,000 compounds, about 1,500 (3.8%) were called active. Shown is part of a subset that was picked to be rich in actives.
# Tested on: HSkMC (human skeletal muscle cells)
# Assay: cytotoxicity call (relative viability < 0.9)
# Details: 10 µM
row,Structure (SMILES),cytotoxicity call
1,Cc1noc(C)c1NC(=O)N(C)C[C@@H]1OCCCC[C@@H](C)Oc2ccc(NS(=O)(=O)c3ccc(Cl)cc3)cc2C(=O)N([C@H](C)CO)C[C@@H]1C,inactive
2,COc1ccc(NC(=O)Nc2ccc3c(c2)CC(=O)N([C@@H](C)CO)C[C@@H](C)[C@H](CN(C)Cc2ccc(C(F)(F)F)cc2)O3)cc1,inactive
3,O=C1Nc2ccc(I)cc2C1=Cc1cc(Br)c(O)c(Br)c1,active
4,CO[C@H]1/C=C/C[C@H](C)[C@@H](C)S(=O)(=O)NC(=O)c2ccc3c(c2)N(C[C@@H]2CC[C@H]21)C[C@@]1(CCCc2cc(Cl)ccc21)CO3,active
5,C[C@@H]1CCCCO[C@@H](CN(C)S(=O)(=O)c2cccs2)[C@@H](C)CN([C@@H](C)CO)C(=O)c2cc(NC(=O)Nc3cccc4ccccc34)ccc2O1,inactive
6,C[C@H]1CN([C@@H](C)CO)S(=O)(=O)c2ccc(C#CC3CC3)cc2O[C@@H]1CN(C)Cc1ccc(F)cc1,active
7,COc1ccc(S(=O)(=O)Nc2ccc3c(c2)CC(=O)N([C@@H](C)CO)C[C@@H](C)[C@H](CN(C)Cc2ccc(Oc4ccccc4)cc2)O3)cc1,inactive
8,C[C@@H](NC(=O)C[C@@H]1CC[C@H](NC(=O)CN2CCOCC2)[C@H](CO)O1)c1ccccc1,inactive
9,COc1ccc(S(=O)(=O)Nc2ccc3c(c2)C(=O)N([C@@H](C)CO)C[C@H](C)[C@@H](CN(C)Cc2ccc(C(F)(F)F)cc2)OCCCC[C@H](C)O3)cc1,inactive
10,COCCOC(=O)C1=C(C)NC(C)=C(C(=O)OCC=Cc2ccccc2)C1c1cccc([N+](=O)[O-])c1 (stereo not drawn),inactive
11,C[C@H]1CN([C@@H](C)CO)C(=O)c2cccc(NC(=O)Nc3cccc4ccccc34)c2O[C@@H]1CN(C)S(=O)(=O)c1cccs1,active
12,COc1ccc([Si](C)(C)[C@H]2[C@H](CCO)O[C@@]3(C(=O)N(Cc4ccc(N(C=O)c5ccccc5)cc4)c4ccccc43)[C@@H]2C)cc1,inactive
13,Nc1cccn2ncnc12,inactive
14,COCC(=O)N1[C@@H]2c3ccc(C4=CCCCC4)c(=O)n3C[C@@H]2[C@@H](CO)[C@@H]1C(=O)N1CCN(C)CC1,inactive
15,COc1ccc([Si](C)(C)[C@H]2[C@H](CCO)O[C@@]3(C(=O)N(Cc4ccccc4)c4ccc(N(C=O)c5ccccc5)cc43)[C@@H]2C)cc1,inactive
16,C[C@@H]1CN([C@H](C)CO)C(=O)Cc2cc(NC(=O)Nc3ccc4c(c3)OCO4)ccc2O[C@@H]1CN(C)Cc1ccc(C(=O)Nc2ccccc2N)cc1,inactive
17,Cc1noc(C)c1NC(=O)Nc1ccc2c(c1)C(=O)N([C@H](C)CO)C[C@H](C)[C@H](CN(C)Cc1ccncc1)OCCCC[C@@H](C)O2,inactive
18,CCN(CC)CCNC(=O)c1c(C)[nH]c(/C=C2/C(=O)Nc3ccc(-c4csc(-c5ccccc5)n4)cc32)c1C,active
19,COc1ccc(NC(=O)Nc2ccc3c(c2)C(=O)N([C@@H](C)CO)C[C@@H](C)[C@H](CN(C)Cc2ccc(C(=O)O)cc2)OCCCC[C@@H](C)O3)cc1,inactive
20,C[C@H]1CN([C@@H](C)CO)C(=O)c2cccc(NC(=O)Nc3ccc(C(F)(F)F)cc3)c2O[C@H]1CN(C)Cc1ccc2c(c1)OCO2,inactive
21,C[C@@H]1CN([C@@H](C)CO)C(=O)c2cc(NC(=O)Nc3ccccc3)ccc2O[C@@H](C)CCCCO[C@@H]1CN(C)C(=O)Cc1ccccc1,inactive

row,Structure (SMILES),cytotoxicity call
1,C[C@@H]1CCCCO[C@H](CN(C)Cc2ccc(C(F)(F)F)cc2)[C@@H](C)CN([C@@H](C)CO)C(=O)c2cc(NC(=O)Nc3ccc4c(c3)OCO4)ccc2O1,active
2,COc1ccc(NC(=O)Nc2ccc3c(c2)C(=O)N([C@H](C)CO)C[C@H](C)[C@H](CN(C)C(=O)Nc2ccc(C(F)(F)F)cc2)OCCCC[C@H](C)O3)cc1,inactive
3,CC(=NNC(=O)c1nnn(-c2nonc2N)c1CN1CCC(C)CC1)c1cccc(Br)c1,inactive
4,O=C(N[C@H]1C=C[C@H](CC(=O)N2CCOCC2)O[C@H]1CO)c1ccc2c(c1)OCO2,inactive
5,C[C@H](CO)N1C[C@H](C)[C@@H](CN(C)C(=O)NC2CCCCC2)OCCCC[C@H](C)Oc2ccc(NC(=O)C3CCCCC3)cc2C1=O,inactive
6,Cc1noc(C)c1NC(=O)N(C)C[C@H]1Oc2ccc(NC(=O)CCN3CCOCC3)cc2CC(=O)N([C@H](C)CO)C[C@@H]1C,inactive
7,C[C@@H]1CN([C@H](C)CO)C(=O)c2cccc(NS(=O)(=O)c3ccc(Cl)cc3)c2O[C@@H]1CN(C)C(=O)Nc1ccc(C(F)(F)F)cc1,active
8,C[C@@H]1CN([C@H](C)CO)C(=O)Cc2cc(NC(=O)C3CCCCC3)ccc2O[C@H]1CN(C)Cc1ccc(Cl)c(Cl)c1,inactive
9,C[C@@H]1CN([C@@H](C)CO)C(=O)c2cc(NS(=O)(=O)c3ccc(F)cc3)ccc2O[C@@H](C)CCCCO[C@H]1CN(C)Cc1ccc(C(=O)O)cc1,inactive
10,C[C@@H]1CN([C@H](C)CO)S(=O)(=O)c2ccc(/C=C/c3ccccc3)cc2O[C@H]1CN(C)C(=O)Nc1cc(F)ccc1F,active
11,C[C@H]1CN([C@@H](C)CO)C(=O)c2cc(NS(=O)(=O)c3ccc(Cl)cc3)ccc2O[C@@H]1CN(C)Cc1ccc(Oc2ccccc2)cc1,active
12,C[C@H]1CCCCO[C@H](CN(C)C(=O)Nc2ccc(F)cc2)[C@@H](C)CN([C@@H](C)CO)C(=O)c2cc(NS(=O)(=O)c3ccc(F)cc3)ccc2O1,inactive
13,C[C@@H]1CN([C@@H](C)CO)C(=O)Cc2cc(NC(=O)CCN3CCOCC3)ccc2O[C@H]1CN(C)Cc1ccccc1,inactive
14,C[C@@H]1CN([C@H](C)CO)C(=O)c2cc(NC(=O)c3ccncc3)ccc2O[C@@H](C)CCCCO[C@@H]1CN(C)C(=O)C1CCCCC1,inactive
15,C[C@H]1CCCCO[C@H](CN(C)C(=O)Nc2cccc3ccccc23)[C@@H](C)CN([C@@H](C)CO)C(=O)c2cc(NS(=O)(=O)c3ccc(Cl)cc3)ccc2O1,inactive
16,C[C@H](CO)N1C[C@H](C)[C@H](CN(C)S(C)(=O)=O)Oc2c(NS(=O)(=O)c3cn(C)cn3)cccc2C1=O,inactive
17,C[C@H](CO)N1C[C@H](C)[C@H](CN(C)CC2CCCCC2)Oc2ccc(NC(=O)Cn3cnnn3)cc2C1=O,inactive
18,C[C@@H]1CN([C@@H](C)CO)C(=O)Cc2cc(NC(=O)C3CCCCC3)ccc2O[C@@H]1CN(C)Cc1ccc(C(F)(F)F)cc1,active
19,C[C@@H]1CN([C@H](C)CO)C(=O)Cc2cc(NS(=O)(=O)c3cccs3)ccc2O[C@@H]1CN(C)Cc1ccc(Oc2ccccc2)cc1,active
20,CC(C)NC(=O)Nc1cccc2c1O[C@H](CN(C)Cc1ccc(-c3ccccc3)cc1)[C@H](C)CN([C@@H](C)CO)C2=O,inactive
21,N#Cc1ccc(Oc2ccccn2)cc1,inactive

row,Structure (SMILES),cytotoxicity call
1,O=C(C[C@H]1C[C@@H]2c3cc(NS(=O)(=O)c4ccc(F)cc4)ccc3O[C@@H]2[C@@H](CO)O1)NCc1cccc(F)c1,inactive
2,COC(=O)c1c2oc(c1C(=O)OC)C(=O)N[C@@H](Cc1ccccc1)Cn1cc(nn1)[C@@H](Cc1ccccc1)NC(=O)N[C@H](CO)CC2,inactive
3,C=CCC[C@H](Cc1ccc(F)cc1)C(=O)OC[C@H](Cc1c[nH]c2ccccc12)NC(=O)[C@H](CC=C)CC(=O)N(CCO)Cc1ccccc1,inactive
4,NC(=O)c1ccc([N+](=O)[O-])cc1Cl,inactive
5,CO[C@H]1/C=C\O[C@@]2(C)Oc3c(C)c(O)c4c(c3C2=O)[C@]2(C=C(NC(=O)/C(C)=C\C=C/[C@@H](C)[C@@H](O)[C@@H](C)[C@@H](O)[C@@H](C)[C@@H](OC(C)=O)[C@@H]1C)C4=O)OCC(=O)O2,active
6,C[C@@H]1CN([C@H](C)CO)C(=O)c2cc(NC(=O)c3ccncc3)ccc2O[C@@H](C)CCCCO[C@@H]1CN(C)S(=O)(=O)c1ccc(Cl)cc1,inactive
7,C[C@H]1CN([C@@H](C)CO)C(=O)c2ccccc2-c2ccccc2CO[C@H]1CN(C)Cc1ccc(C(F)(F)F)cc1,inactive
8,C=CCC[C@H](Cc1ccc(F)cc1)C(=O)OC[C@@H](Cc1c[nH]c2ccccc12)NC(=O)[C@@H](CC=C)CC(=O)N[C@@H](CO)Cc1ccccc1,inactive
9,COc1ccc(NC(=O)Nc2ccc3c(c2)C(=O)N([C@H](C)CO)C[C@@H](C)[C@H](CN(C)C(=O)Nc2cccc4ccccc24)O3)cc1,inactive
10,COc1ccc(S(=O)(=O)Nc2ccc3c(c2)C(=O)N([C@H](C)CO)C[C@H](C)[C@@H](CN(C)Cc2ccc(Cl)c(Cl)c2)OCCCC[C@H](C)O3)cc1,active
11,COc1ccccc1C#Cc1cnc2c(c1)C(=O)N([C@H](C)CO)C[C@@H](C)[C@H](CN(C)C(=O)c1ccc3c(c1)OCO3)O2,inactive
12,C[C@@H]1CCCCO[C@H](CN(C)CC2CCCCC2)[C@H](C)CN([C@H](C)CO)C(=O)c2cc(NC(=O)Nc3ccc(F)cc3)ccc2O1,active
13,C[C@H]1CN([C@@H](C)CO)C(=O)c2cc(NS(=O)(=O)c3ccc(Cl)cc3)ccc2O[C@H]1CN(C)Cc1ccc(Cl)c(Cl)c1,active
14,C[C@H]1CN([C@@H](C)CO)C(=O)c2cccc(NC(=O)c3cnccn3)c2O[C@@H]1CN(C)CC1CCCCC1,inactive
15,C[C@@H]1CN([C@H](C)CO)C(=O)Cc2cc(NC(=O)Cc3ccccc3)ccc2O[C@H]1CN(C)S(=O)(=O)c1cccs1,inactive
16,C[C@H](CO)N1C[C@H](C)[C@H](CN(C)Cc2ccc(C(=O)O)cc2)OCCCC[C@H](C)Oc2ccc(NC(=O)Nc3ccccc3)cc2C1=O,inactive
17,C[C@@H]1CN([C@H](C)CO)C(=O)c2cccc(NC(=O)c3nc4ccccc4s3)c2O[C@H]1CN(C)C(=O)Nc1cccc2ccccc12,inactive
18,C[C@H]1CN([C@@H](C)CO)C(=O)c2cc(NC(=O)Nc3ccc(C(F)(F)F)cc3)ccc2O[C@H]1CN(C)S(=O)(=O)c1ccc(F)cc1,inactive
19,Cc1c2oc3c(C)ccc(C(=O)OC(C)C4NC(=O)C(C(C)C)N(C)C(=O)CN(C)C(=O)C5CCCN5C(=O)C(C(C)C)NC4=O)c3nc-2c(C(=O)OC(C)C2NC(=O)C(C(C)C)N(C)C(=O)CN(C)C(=O)C3CCCN3C(=O)C(C(C)C)NC2=O)c(N)c1=O (stereo not drawn),inactive
20,CN1CCCCC[C@@H]1C(=O)O,inactive
21,Cc1noc(C)c1NC(=O)N(C)C[C@H]1Oc2c(NC(=O)C3CCOCC3)cccc2C(=O)N([C@H](C)CO)C[C@H]1C,inactive
